# Measurements as given in the supplement of paper PMC13094657.
# Counter-ions that a name gives are not always drawn. ± gives the standard deviation of the averaged measurements.
# Experiments:
# MDA-MB-231 [1] = experiment: cell viability relative to vehicle unstimulated control (fraction); higher = more viable cells; conditions: pre-treatment time: 18 h then 24 h IFNg/TNF
# MDA-MB-231 [2] = experiment: kynurenine production, fold change vs DMSO IFNg/TNF control; higher = more kynurenine produced (less inhibition); conditions: pre-treatment time: 18 h then 24 h IFNg/TNF
# Procedure, shortened: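 MDA-MB-231 cells (7 × 10^4/well, 96-well plates, seeded 24 h earlier) were pre-treated 18 h with each natural product in 0.1% DMSO, then stimulated 24 h with IFNγ (1 U/ml) and TNF (6.25 ng/ml) at 37°C. Supernatant kynurenine was read at 492 nm after trichloroacetic acid and p-dimethylaminobenzaldehyde treatment, against 0–100 μM standards. Kynurenine production is the fold change over cytokine-stimulated vehicle wells on the same plate, averaged over duplicate plates in the first screening round.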
# 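For cell viability relative to vehicle unstimulated control in this document: viability of the cells left after supernatant collection, read with Deep Blue dye added for 4 h, as absorbance at 570 nm minus 600 nm.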
SMILES,cell viability (MDA-MB-231 [1]),kynurenine production (MDA-MB-231 [2])
CN1[C@@H]2CC[C@H]1C[C@@H](OC(=O)[C@H](CO)c1ccccc1)C2 [Hyoscyamine hydrobromide] (compound dose: 10 uM),1.03 ± 0.024,0.743 ± 0.061
C=C1[C@H](OC(=O)c2ccccc2)C[C@H]2[C@@H](/C=C(\C)C(=O)[C@@]3(OC(C)=O)C[C@H](C)[C@H](OC(=O)c4ccccc4)[C@@H]3[C@H]1OC(C)=O)C2(C)C [Euphorbia factor L2] (compound dose: 10 uM),1.07 ± 0.015,0.384 ± 0.048
C=C(CO)C(=O)O[C@H]1CC(=C)[C@@H]2C[C@H](O)C(=C)[C@@H]2[C@H]2OC(=O)C(=C)[C@@H]21 [Cynaropicrin] (compound dose: 10 uM),0.69 ± 0.16,0.0672 ± 0.056
CC(C)(C)[C@]1(O)CC2OC(=O)CC23C(=O)OC2OC(=O)[C@H](O)C231 (some centres not stated) [Bilobalide] (compound dose: 10 uM),1.01 ± 0.015,0.774 ± 0.031
CO[C@H]1CCN2[C@@H]3C=CC4=CC(=O)O[C@]4(C3)[C@@H]2C1 [Securitinine] (compound dose: 10 uM),0.983 ± 0.035,0.734 ± 0.084
CC(=O)O[C@H]1C[C@H](O[C@H]2[C@@H](O)C[C@H](O[C@H]3[C@@H](O)C[C@H](O[C@H]4CC[C@@]5(C)[C@H](CC[C@@H]6[C@@H]5C[C@@H](O)[C@]5(C)[C@@H](C7=CC(=O)OC7)CC[C@]65O)C4)O[C@@H]3C)O[C@@H]2C)O[C@H](C)[C@H]1O[C@@H]1O[C@H](CO)[C@@H](O)[C@H](O)[C@H]1O [Lanatoside C] (compound dose: 10 uM),0.607 ± 0.021,0.149 ± 0.015
C=C[C@@H]1C2=CCOC(=O)C2=CO[C@H]1O[C@@H]1O[C@H](CO)[C@@H](O)[C@H](O)[C@H]1O [Gentiopicroside] (compound dose: 10 uM),0.981 ± 0.0079,0.904 ± 0.09
COc1cc(C2OCC3C(c4cc(OC)c(O[C@@H]5O[C@H](CO)[C@@H](O)[C@H](O)[C@H]5O)c(OC)c4)OCC23)cc(OC)c1O[C@H]1O[C@@H](CO)[C@H](O)[C@@H](O)[C@@H]1O (some centres not stated) [Eleutheroside E] (compound dose: 10 uM),0.947 ± 0.033,0.784 ± 0.071
CC(C)c1ccc2c(c1O)CC[C@H]1C3=C(CC[C@]21C)C(=O)OC3 [Triptophenolide] (compound dose: 10 uM),0.9594 ± 0.0068,0.815 ± 0.17
Cc1cc(O)c2c(=O)c3c(O)cc(O)c4c5c(O)cc(O)c6c(=O)c7c(O)cc(C)c8c1c2c(c34)c(c78)c65 [Hypericin] (compound dose: 10 uM),0.0887 ± 0.085,0.103 ± 0.063
CN1[C@@H]2CC[C@H]1C[C@@H](OC(=O)C(CO)c1ccccc1)C2 (some centres not stated) [Atropine sulfate] (compound dose: 10 uM),0.996 ± 0.016,0.795 ± 0.044
CCCCCCCCCCCCCC(=O)O[C@@H]1[C@@H](C)[C@@]2(O)[C@@H](C=C(CO)C[C@]3(O)C(=O)C(C)=C[C@@H]23)[C@@H]2C(C)(C)[C@]12OC(C)=O [Phorbol 12-Myristate 13-Acetate] (compound dose: 10 uM),1.09 ± 0.038,1.01 ± 0.21
COc1cc2c(c(OC)c1OC)-c1ccc(OC)c(=O)cc1[C@@H](NC(C)=O)CC2 [Colchicine] (compound dose: 10 uM),0.802 ± 0.097,0.234 ± 0.046
C[C@]1(C(=O)O)CCC[C@]2(C)c3cc(O)ccc3CC[C@@H]12 [Podocarpic acid] (compound dose: 10 uM),0.946 ± 0.07,0.852 ± 0.12
C=C[C@H]1[C@H](O[C@@H]2O[C@H](CO)[C@@H](O)[C@H](O)[C@H]2O)OC=C2C(=O)OCC[C@H]21 [Sweroside] (compound dose: 10 uM),0.996 ± 0.063,0.832 ± 0.17
"CCCC(=O)O[C@@H]1[C@@H](C)[C@@]2(O)[C@@H](C=C(CO)C[C@]3(O)C(=O)C(C)=C[C@@H]23)[C@@H]2C(C)(C)[C@]12OC(=O)CCC [Phorbol 12,13-Dibutyrate] (compound dose: 10 uM)",1.09 ± 0.072,0.781 ± 0.034
C/C=C(\C)C(=O)N[C@@H](c1ccccc1)[C@@H](O)C(=O)O[C@H]1C[C@@]2(O)[C@@H](OC(=O)c3ccccc3)[C@@H]3[C@]4(OC(C)=O)CO[C@@H]4C[C@H](O)[C@@]3(C)C(=O)[C@H](OC(C)=O)C(=C1C)C2(C)C [Cephalomannine] (compound dose: 10 uM),0.738 ± 0.071,0.267 ± 0.06
O=C(O)c1ccc(=O)[nH]c1 [6-hydroxynicotinic acid] (compound dose: 10 uM),0.951 ± 0.036,0.973 ± 0.098
CN[C@H]1CCc2cc(OC)c(OC)c(OC)c2-c2ccc(OC)c(=O)cc21 [Demecolcine (colcemid)] (compound dose: 10 uM),0.847 ± 0.13,0.486 ± 0.099
CC(C)=CCC[C@H](C(=O)O)[C@H]1CC[C@]2(C)C3=C(CC[C@@]12C)[C@@]1(C)CCC(=O)C(C)(C)[C@H]1CC3 [β-Elemonic acid] (compound dose: 10 uM),1.03 ± 0.034,1.161 ± 0.0012
C=C1CC[C@H]2[C@@H](/C=C(\C)C(=O)[C@@]3(OC(C)=O)C[C@H](C)[C@H](OC(=O)Cc4ccccc4)[C@@H]3[C@H]1OC(C)=O)C2(C)C [Deoxy euphorbia factor L1] (compound dose: 10 uM),1.07 ± 0.074,0.9513 ± 0.0042

SMILES,cell viability (MDA-MB-231 [1]),kynurenine production (MDA-MB-231 [2])
CC1=C2[C@H]3OC(=O)[C@@H](C)[C@@H]3CC[C@@]2(C)C=CC1=O [Santonin] (compound dose: 10 uM),0.9716 ± 0.0046,1.02 ± 0.023
COc1ccc(CC2c3cc(OC)c(OC)cc3CCN2C)cc1OC (configuration not stated) [Laudanosine] (compound dose: 10 uM),1.02 ± 0.043,0.52 ± 0.037
CC(C)=CCC[C@](C)(O)[C@H]1CC[C@]2(C)[C@@H]1[C@H](O)C[C@@H]1[C@@]3(C)CC[C@H](O[C@@H]4O[C@H](CO)[C@@H](O)[C@H](O)[C@H]4O)C(C)(C)[C@@H]3CC[C@]12C [Ginsenoside Rh2] (compound dose: 10 uM),0.908 ± 0.049,0.84 ± 0.19
O=C1C=C2C=C[C@@H]3C[C@@]2(O1)[C@H]1CCCCN31 [Securinine] (compound dose: 10 uM),0.89,0.213 ± 0.096
O=C(/C=C/c1ccccc1)OC[C@H]1O[C@@H](O[C@@H]2OC=C[C@H]3[C@H](O)[C@@H]4O[C@]4(CO)[C@@H]23)[C@H](O)[C@@H](O)[C@@H]1O [Picroside I] (compound dose: 10 uM),0.9642 ± 0.0044,0.923 ± 0.05
COc1cc2c(cc1OC)-c1c3c(cc4c1[C@H](C2)N(C)CC4)OCO3 [Dicentrine] (compound dose: 10 uM),0.83 ± 0.043,0.432 ± 0.0093
COc1cc2c3c(c1OC)-c1ccccc1C[C@H]3N(C)CC2 [Nuciferine] (compound dose: 10 uM),1.05 ± 0.051,1.1 ± 0.08
COc1cc2c(cc1OC)-c1c(OC)c(OC)cc3c1[C@H](C2)N(C)CC3 [(S)-Glaucine (commercial standard)],1.07 ± 0.065,0.852 ± 0.067
C=C1CC[C@H]2[C@@H](/C=C(\C)C(=O)[C@@]3(O)C[C@H](C)[C@H](O)[C@@H]3[C@@H]1O)C2(C)C [Lathyrol] (compound dose: 10 uM),1.08 ± 0.11,0.849 ± 0.095
CN1[C@@H]2CC(O)C[C@H]1[C@@H]1O[C@@H]12 (some centres not stated) [Scopine] (compound dose: 10 uM),1,0.798 ± 0.03
CC(=O)OC12COC1CC(O)C1(C)C(=O)C(O)C3=C(C)C(O)CC(O)(C(OC(=O)c4ccccc4)C21)C3(C)C (configuration not stated) [10-Deacetylbaccatin III] (compound dose: 10 uM),0.999 ± 0.017,0.849 ± 0.18
C[C@@H]1CC[C@H]2[C@@H](C)C(=O)O[C@@H]3O[C@@]4(C)CC[C@@H]1[C@]32OO4 [Artemisinin] (compound dose: 10 uM),1.06 ± 0.079,0.581 ± 0.11
CC1=C(O)C(=O)C=C2C1=CC=C1[C@@]2(C)CC[C@@]2(C)[C@@H]3C[C@](C)(C(=O)O)CC[C@]3(C)CC[C@]12C [Tripterin] (compound dose: 10 uM),0.0346 ± 0.01,0.119 ± 0.017
COc1cc2c3cc1Oc1cc(ccc1O)C[C@@H]1c4c(cc(OC)c(O)c4Oc4ccc(cc4)C[C@H]3N(C)CC2)CCN1C [Curine] (compound dose: 10 uM),0.654 ± 0.038,0.389 ± 0.026
CC(C)[C@]12O[C@H]1[C@@H]1O[C@]13[C@]1(O[C@H]1C[C@H]1C4=C(CC[C@@]13C)C(=O)OC4)[C@@H]2O [Triptolide] (compound dose: 10 uM),0.64 ± 0.034,0.152 ± 0.021
CC(=O)O[C@@]12C[C@@H](C)[C@@]3(O)[C@@H](C=C(CO)C[C@]4(O)C(=O)C(C)=C[C@@H]34)[C@@H]1C2(C)C [Prostratin] (compound dose: 10 uM),1.31 ± 0.36,0.737 ± 0.025
C=C1CCC2C(/C=C(\C)C(=O)C3(OC(C)=O)CC(C)C(OC(=O)c4ccccc4)C3C1OC(C)=O)C2(C)C (configuration not stated) [Euphorbia factor L3] (compound dose: 10 uM),1.05 ± 0.019,0.89 ± 0.11
CC1=C[C@@H]2C(=O)[C@]3(C=C(C)[C@H](O)[C@@]3(O)[C@@H]1O)[C@H](C)C[C@@H]1[C@H]2C1(C)C [20-Deoxyingenol] (compound dose: 10 uM),0.975 ± 0.11,0.703 ± 0.12
CC(=O)O[C@H]1[C@H]2[C@@H](OC(=O)Cc3ccccc3)[C@@H](C)C[C@]2(OC(C)=O)C(=O)/C(C)=C/[C@@H]2[C@H](CC[C@@]13CO3)C2(C)C [Euphorbiasteroid] (compound dose: 10 uM),0.981 ± 0.059,0.997 ± 0.02
C/C=C(/C)C(=O)O[C@H]1[C@@H]2[C@H](C)C(=O)O[C@@H]2C[C@@H](C)[C@@H]2C=CC(=O)[C@]21C [Brevilin A] (compound dose: 10 uM),0.75 ± 0.035,0.132 ± 0.017
